Experimental data as given in the supplement of paper PMC3334620.
Whole data set: some 33,000 sequences, median “E-score (-0.5 to 0.5)” near -0.054, cut for the highest 2% near 0.39. Shown is part of a subset that was picked to be rich in the highest values.

molecular target: Ylr278c (UniProt Q05854); assay: PBM E-score (8-mer binding enrichment) (E-score (-0.5 to 0.5)); higher = stronger / more preferred TF binding; settings: protein concentration: 200 nM; construct: GST-DNA-binding domain
Method in brief: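 Yeast transcription factors, full-length or as DNA-binding domains, were expressed with a GST tag using PURExpress in vitro transcription/translation. At about 100-200 nM they were applied to universal all-10-mer Agilent arrays, double-stranded by primer extension on fresh or once-stripped slides. Fluorescent anti-GST detected bound protein, and masliner normalised the scans. E-scores for ungapped eight-base words, pooled with reverse complements, came from the Universal PBM Analysis Suite.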

Chain of UniProt Q05854 (Q05854 whole entry, the tested form may be a part): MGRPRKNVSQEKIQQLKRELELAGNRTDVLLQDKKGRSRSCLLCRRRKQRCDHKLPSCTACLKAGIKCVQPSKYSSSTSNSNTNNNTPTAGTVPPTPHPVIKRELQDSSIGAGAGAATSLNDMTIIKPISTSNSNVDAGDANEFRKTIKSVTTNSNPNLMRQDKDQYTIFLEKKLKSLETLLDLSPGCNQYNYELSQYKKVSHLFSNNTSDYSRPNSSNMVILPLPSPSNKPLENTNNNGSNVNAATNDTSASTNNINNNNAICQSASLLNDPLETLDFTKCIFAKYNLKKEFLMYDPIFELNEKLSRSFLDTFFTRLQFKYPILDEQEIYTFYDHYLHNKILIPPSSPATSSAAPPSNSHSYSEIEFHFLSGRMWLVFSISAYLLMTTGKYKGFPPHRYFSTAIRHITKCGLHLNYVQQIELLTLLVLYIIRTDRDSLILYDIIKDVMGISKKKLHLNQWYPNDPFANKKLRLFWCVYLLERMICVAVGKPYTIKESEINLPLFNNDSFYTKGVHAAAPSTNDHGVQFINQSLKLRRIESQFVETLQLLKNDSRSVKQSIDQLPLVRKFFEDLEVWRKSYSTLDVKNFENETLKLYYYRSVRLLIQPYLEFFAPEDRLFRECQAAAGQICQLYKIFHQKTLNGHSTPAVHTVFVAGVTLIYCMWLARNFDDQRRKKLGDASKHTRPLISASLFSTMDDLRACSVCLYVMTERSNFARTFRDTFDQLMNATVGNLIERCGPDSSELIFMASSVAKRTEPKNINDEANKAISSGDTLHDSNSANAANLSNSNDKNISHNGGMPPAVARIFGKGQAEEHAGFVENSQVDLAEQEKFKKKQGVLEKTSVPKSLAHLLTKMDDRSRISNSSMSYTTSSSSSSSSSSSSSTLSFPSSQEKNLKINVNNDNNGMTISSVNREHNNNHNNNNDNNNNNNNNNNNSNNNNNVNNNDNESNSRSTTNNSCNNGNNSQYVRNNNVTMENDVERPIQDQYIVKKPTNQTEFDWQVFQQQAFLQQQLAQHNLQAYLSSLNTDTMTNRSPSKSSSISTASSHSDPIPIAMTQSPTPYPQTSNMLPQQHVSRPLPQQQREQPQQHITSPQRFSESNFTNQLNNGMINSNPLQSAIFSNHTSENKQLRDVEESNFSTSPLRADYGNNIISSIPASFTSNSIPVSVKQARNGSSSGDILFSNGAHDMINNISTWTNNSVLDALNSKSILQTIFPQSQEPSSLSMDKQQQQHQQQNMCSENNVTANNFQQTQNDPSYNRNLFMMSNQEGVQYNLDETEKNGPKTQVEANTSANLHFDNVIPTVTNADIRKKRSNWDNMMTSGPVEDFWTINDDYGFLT

| Sequence | PBM E-score |
| --- | --- |
| AAGTTCAT | 0.154 |
| GCCCTCAC | -0.226 |
| CATTGTCC | 0.314 |
| CCGTCGTA | 0.0447 |
| ACTCCAAA | -0.118 |
| AACTCCGG | 0.497 |
| CCCCGGCA | 0.318 |
| TAAGAGTA | -0.0846 |
| GAATCCGC | 0.259 |
| AATCGGAT | 0.384 |
| ATCTGAAA | -0.039 |
| CCGGAATA | 0.434 |
| GGAAGTTA | 0.204 |
| ATCAGGAT | -0.018 |
| CCGCTTTC | 0.211 |
| GAACGATC | 0.041 |
| AGGGGATC | -0.0127 |
| ACGCGAGA | -0.171 |
| ACTTCCGA | 0.378 |
| AGGAGTAG | -0.00627 |
| AGGAGATA | -0.016 |
| AACGCCAA | -0.0358 |
| CCCTCGGC | 0.207 |
| GACCCCGA | 0.336 |
| AACGGAGC | 0.309 |

| Sequence | PBM E-score |
| --- | --- |
| CAGGGGGC | -0.125 |
| GAGCGGAC | 0.321 |
| CGTAAGGC | -0.161 |
| ATACTTGA | -0.345 |
| CCGCCGTC | 0.218 |
| AATGCCGC | 0.352 |
| AAGTCCGG | 0.481 |
| CATCCCGG | 0.342 |
| CCGGCGAA | 0.404 |
| GCCGCGGC | 0.406 |
| TCACGGAA | 0.324 |
| CCCGAGGA | 0.061 |
| ACTAGAAT | -0.0455 |
| AATACCGC | 0.268 |
| ACAAACTC | 0.155 |
| AACCGGAC | 0.414 |
| CCCTCCAG | -0.0892 |
| ATCCGGGC | 0.406 |
| GGAGCAGA | 0.109 |
| GCGCAGCC | 0.0388 |
| CGGCCGAG | 0.279 |
| ATGTCCCG | 0.319 |
| CTGGGATC | -0.101 |
| ATCGGATA | 0.393 |
| CAGGAGGA | -0.219 |

| Sequence | PBM E-score |
| --- | --- |
| TAACCGGA | 0.431 |
| TCCGGTAA | 0.44 |
| CGGAAATC | 0.41 |
| CTTTGGTA | -0.0286 |
| CAACTGCA | -0.174 |
| ATTCCCAA | -0.06 |
| ATGTTGCC | -0.036 |
| GGAACGGA | 0.398 |
| ATCGGCGC | 0.326 |
| ACTCCAAG | -0.198 |
| GCACTCGC | 0.0715 |
| GAGTCGGA | 0.387 |
| ACTAGCTC | -0.157 |
| GCCGGCAC | 0.304 |
| AACTCCCC | 0.266 |
| CGGAGCCA | 0.402 |
| AACCCGGT | 0.304 |
| GTGGTATA | -0.188 |
| GCGTGAGA | -0.0361 |
| AATCCACG | 0.0023 |
| GAGGATAC | -0.125 |
| AATCTATG | -0.0536 |
| CCTTTGAC | -0.121 |
| GCGGGACC | 0.216 |
| ACGACGCG | 0.0212 |

| Sequence | PBM E-score |
| --- | --- |
| CCGGACGA | 0.406 |
| AGGCTCCA | -0.133 |
| CGTTCGTA | 0.0114 |
| GGGAGTAC | 0.0396 |
| AAGGCACA | -0.231 |
| ACGACAGA | -0.232 |
| GGCCGAAA | 0.254 |
| ATTCCGGA | 0.46 |
| AATTCCTG | 0.0336 |
| CCTTTCGC | 0.0666 |
| CCGCGGAC | 0.429 |
| GGCCGGTA | 0.261 |
| AACATGAC | -0.0624 |
| AGATCCGC | 0.37 |
| GTTGCTTA | -0.107 |
| ATAAGACC | 0.0726 |
| ACTCATGG | -0.191 |
| ACCCGGAA | 0.394 |
| CTCGGAAA | 0.374 |
| ATCATGAT | -0.14 |
| AGGCGGCG | 0.193 |
| GTGCTCCA | -0.118 |
| AACCGGGG | 0.321 |
| GTGTCGTA | -0.209 |
| AGACTCCC | -0.167 |

| Sequence | PBM E-score |
| --- | --- |
| GTATTGTA | 0.0802 |
| AACTCCCG | 0.365 |
| ACCCCCGC | 0.266 |
| CGCCAGAC | -0.153 |
| CGGCGTTA | 0.405 |
| CCGATCCG | 0.424 |
| GCCGGTAA | 0.341 |
| ACCGGATA | 0.265 |
| ACCTCTTA | 0.176 |
| CGGGGTTA | 0.437 |
| TCCGCGGA | 0.44 |
| GCTTCTAC | -0.123 |
| GCTAGATA | -0.085 |
| CGGATTAG | 0.299 |
| ATTCCGAA | 0.456 |
| CGCAATTC | 0.201 |
| CACCGATA | 0.194 |
| CCCTCTAG | -0.311 |
| CCCTCCTA | -0.107 |
| AAGTCCTC | 0.122 |
| AAACACCG | 0.39 |
| CCACGGAG | 0.418 |
| GGGGCGGA | 0.412 |
| TCCGAGGA | 0.401 |
| ATCGGGGC | 0.296 |

| Sequence | PBM E-score |
| --- | --- |
| AGAGCTAA | -0.171 |
| CACGGACG | 0.22 |
| ACCACGGA | 0.341 |
| GATCCTGC | -0.00417 |
| CGCCTAAA | -0.186 |
| AGCCCGGA | 0.448 |
| AGGACCGA | 0.0864 |
| GCCCGACA | 0.216 |
| ACCTCCTG | -0.253 |
| AACCACTG | -0.136 |
| ACTCCGGA | 0.494 |
| ACCCGGCC | 0.272 |
| ATCGGCGA | 0.327 |
| GCTAAGAA | -0.0627 |
| CCCACCAG | -0.212 |
| ATCCTCCG | 0.431 |
| AGCGGAGC | 0.381 |
| GAGGGAAA | -0.26 |
| GACGGCGC | 0.169 |
| GAGCACGC | -0.106 |
| CGGGTGAG | 0.167 |
| CAATCGGG | 0.219 |
| ACTCCATC | 0.275 |
| ACAAAAGG | 0.0804 |
| GCTCCCGA | 0.0641 |

| Sequence | PBM E-score |
| --- | --- |
| CGGACTAA | 0.423 |
| ATCAGGAA | -0.0943 |
| AACGCCGT | 0.272 |
| ATCGGAGA | 0.455 |
| AGGACTTC | -0.0413 |
| ATCCGGAC | 0.424 |
| CCGGAGCG | 0.458 |
| CCATAAGC | -0.105 |
| AGGAACTC | 0.0174 |
| CGCCGAAC | 0.315 |
| CGGAAGTC | 0.396 |
| CGGAGGCA | 0.34 |
| CGGAGAAC | 0.445 |
| GGACGGAA | 0.337 |
| AATCCGTC | 0.297 |
| ACACCGTA | 0.102 |
| CCAGGTCA | -0.253 |
| ACCCGGCG | 0.258 |
| AGTCTCCA | -0.312 |
| TCGGATAA | 0.403 |
| AATCCGAC | 0.402 |
| AGTCCGCG | 0.369 |
| AGCTAAGC | -0.164 |
| AAACTTGC | -0.0141 |
